Screens as filed in PubChem.
FBW7 act – FBW7 E3 ligase activators, primary screen, biochemical, AlphaScreen, human | F-box/WD repeat-containing protein 7 (Homo sapiens), Q969H0 | AlphaScreen FBW7–phospho-cyclin E peptide binding, activator screen | normalized activity (activation), % at 26.1 µM | 650,000 tested, 0.13% active; in the data active = normalized activity above about 1.9%;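 note: purified mutant Fbw7 with reduced substrate affinity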
Target sequence (Q969H0 whole entry, looked up): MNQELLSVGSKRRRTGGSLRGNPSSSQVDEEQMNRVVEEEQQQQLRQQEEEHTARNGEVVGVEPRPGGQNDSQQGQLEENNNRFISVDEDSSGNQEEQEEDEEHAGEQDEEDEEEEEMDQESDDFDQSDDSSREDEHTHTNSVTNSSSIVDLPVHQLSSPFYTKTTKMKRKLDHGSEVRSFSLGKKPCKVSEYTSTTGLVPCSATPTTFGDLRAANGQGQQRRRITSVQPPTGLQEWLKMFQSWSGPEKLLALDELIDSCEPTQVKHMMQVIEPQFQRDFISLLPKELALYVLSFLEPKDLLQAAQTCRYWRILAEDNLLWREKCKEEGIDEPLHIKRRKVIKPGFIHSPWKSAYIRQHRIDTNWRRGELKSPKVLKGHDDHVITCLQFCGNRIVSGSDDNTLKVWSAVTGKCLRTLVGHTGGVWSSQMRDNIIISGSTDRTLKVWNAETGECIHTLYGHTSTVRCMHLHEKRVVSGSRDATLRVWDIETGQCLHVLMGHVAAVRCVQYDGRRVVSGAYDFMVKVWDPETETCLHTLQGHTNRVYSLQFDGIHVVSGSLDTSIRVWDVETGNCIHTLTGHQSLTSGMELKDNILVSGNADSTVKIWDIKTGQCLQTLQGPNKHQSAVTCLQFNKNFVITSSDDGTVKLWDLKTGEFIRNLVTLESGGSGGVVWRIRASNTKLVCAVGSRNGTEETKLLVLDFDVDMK
MITF primary – MITF inhibitors, primary screen, biochemical, AlphaScreen, human | Microphthalmia-associated transcription factor (Homo sapiens), O75030 | AlphaScreen MITF homodimerization, bead proximity signal | inhibition, % at 2.6 µM | 650,000 tested, 0.91% active; in the data active = inhibition above about 50%
TEAD-YAP inh – TEAD-YAP interaction inhibition, primary screen, TEAD-YAP interaction inhibitor project, luminescence, HEK-TIYL cells. TEAD-Gal4/YAP UAS-luciferase luminescence. inhibition, % at 9.12 µM. 640,000 tested, 1.4% active; in the data active = inhibition above about 32%
GPR151 activ – activators of human GPR151, primary screen, cell-based, PathHunter beta-arrestin, luminescence; G-protein coupled receptor 151 (Homo sapiens), Q8TDV0; PathHunter beta-arrestin GPR151 cells; activation, % at 11.2 µM; 650,000 tested, 1% active; AID 1508602, 2020; in the data active = activation above about 4.9%
MITF confirm – MITF inhibitors, retest of hits, confirmation, biochemical, AlphaScreen, triplicate; shares compounds with MITF primary; AlphaScreen MITF homodimerization, biotin/His-MITF beads; inhibition, % at 2.6 µM; 4,700 tested, 16% active;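 active = inhibition above a cutoff derived from the DMSO control wells, cut at about 28% in these data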;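 note: inhibitors lower the bead chemiluminescence by keeping MITF from dimerizing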
AlphaScreen DR – AlphaScreen optical interference compounds, dose response, counter-screen, biochemical, HTS. shares compounds with MITF primary. AlphaScreen optical interference counterscreen, cell-free. IC50, µM. 480 tested, 6% active; call rule not given here
AlphaScreen intf2 – AlphaScreen optical interference compounds, counter-screen for MITF inhibitor project, biochemical, triplicate; inhibition, % at 2.6 µM; AID 1259376, 2018; LysRS AlphaScreen counterscreen, signal interference; 4,700 tested, 7.6% active; shares compounds with MITF primary;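 active = inhibition above a cutoff derived from the DMSO control wells, cut at about 30% in these data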
Large screens that a line does not name were inactive (follow-up assays come after a bar, where shown); ! = a repeat was not active. Compounds with a hit are over-represented: about 3.4% of the library has one in this group of screens.

COc1ccc2nc(SCC(=O)Nc3ccccc3Cl)[nH]c2c1	none
CCSc1nc(O)cc(=O)n1-c1ccccc1OC	none
CCc1ccc(NC(=O)CNCC(C)O)cc1 (configuration not stated)	MITF primary 55.6 | MITF confirm inactive | AlphaScreen intf2 inactive
C=C/C=C(\C(C)=C(C)C)N(C(C)=O)C1=NCCCS1	MITF primary 65 | MITF confirm inactive | AlphaScreen intf2 inactive
CN(C)CCNc1nc(C2COc3ccccc3O2)nc2ccc(-c3cn[nH]c3)cc12 (configuration not stated)	MITF primary 52! | MITF confirm 64 | AlphaScreen DR inactive | AlphaScreen intf2 inactive
COc1ccc(-c2noc(C(Cl)(Cl)Cl)n2)cc1	none
O=C(Nc1cccc2ncccc12)C12CC3CC(CC(C3)C1)C2	none
Cc1cc(C)n(CCCNCC(O)COc2ccc(C(=O)c3ccccc3)cc2)n1 (configuration not stated)	MITF primary 60 | MITF confirm inactive | AlphaScreen intf2 inactive
Cc1ccc(Cl)cc1NS(=O)(=O)c1cc2c3c(c1)C(C)C(=O)N3CCC2 (configuration not stated)	none
COc1ccc(CN2CCN(CC3CC=CCC3)CC2)cc1OC (configuration not stated)	MITF primary 61 | MITF confirm inactive | AlphaScreen intf2 inactive
Cc1ccc(NC(=O)CC2Sc3ccccc3NC2=O)c(C)c1 (configuration not stated)	none
O=C(c1ccccc1F)N1c2ccccc2CCc2ccccc21	none
Cc1ccc2nc(CN(C)Cc3nccs3)nc(N)c2c1	MITF primary 65 | MITF confirm 40 | AlphaScreen intf2 100
Clc1nc(N2CCOCC2)nc(N(c2ccccc2)c2ccccc2)n1	none
Cc1ccc(C(=O)NCc2ccccc2)o1	none
Cc1ccc(S(=O)(=O)Nc2cc(SCC(=O)O)c(O)c3ccccc23)c(C)c1	none
O=C(c1ccc([N+](=O)[O-])cc1)N1CCN(Cc2ccccn2)CC1	MITF primary 64 | MITF confirm inactive | AlphaScreen intf2 inactive
O=C(c1ccc([N+](=O)[O-])cc1)N1CCN(Cc2cccc3ccccc23)CC1	MITF primary 58 | MITF confirm 29 | AlphaScreen DR inactive | AlphaScreen intf2 inactive
N#Cc1c(-c2ccccc2[N+](=O)[O-])cc(-c2ccccc2)nc1SCC(=O)Nc1ccccc1	none
O=C(CCN1C(=O)c2ccccc2C1=O)CN1CCC(Cn2cnc3ccccc32)CC1	MITF primary 59.4 | MITF confirm inactive | AlphaScreen intf2 inactive
CCC(C)OC(=O)C1=C(C)NC2=C(C(=O)CC(c3ccccc3)C2)C1c1cc(OC)c(OC)cc1Br (configuration not stated)	MITF primary 63.3 | MITF confirm inactive | AlphaScreen intf2 inactive
O=C(Cc1ccccc1)Nc1ncc(Cc2ccccc2)s1	none
Cn1cccc1CN1CCN(Cc2ccc(F)cc2)CC1	MITF primary 65 | MITF confirm inactive | AlphaScreen intf2 inactive
CCOc1ccc(CN2CCN(Cc3cccc([N+](=O)[O-])c3)CC2)cc1	MITF primary 60 | MITF confirm inactive | AlphaScreen intf2 inactive
O=C(NN1C(=O)c2ccc(Oc3ccc([N+](=O)[O-])cc3)cc2C1=O)c1ccco1	MITF primary 58 | MITF confirm inactive | AlphaScreen intf2 inactive
CCCCOCC(O)Cn1cnc2ccccc21 (configuration not stated)	MITF primary 55 | MITF confirm inactive | AlphaScreen intf2 inactive
COc1cc(/C=N\NC(=O)CN2CCN(C)CC2)cc2c1OCO2	MITF primary 51 | MITF confirm inactive | AlphaScreen intf2 inactive
O=C(CCNS(=O)(=O)c1ccc(Cl)cc1)NCCC1=CCCCC1	none
CC1=C(C(=O)OC(C)C)C(c2cccc(Oc3ccccc3)c2)C(C(=O)OC(C)C)=C(C)N1	none
O=C(CCc1ccccc1)Nc1ccc(C(=O)N2CCCCC2)cc1	none
CC1(C)c2ssc(=S)c2-c2ccccc2N1C(=O)C1CC1	none
COc1ccc(-c2cc3ccccc3n2CC(O)CNCCO)cc1 (configuration not stated)	MITF primary 53 | MITF confirm inactive | AlphaScreen intf2 inactive
COc1ccc(CN2CCN(Cc3ccccc3F)CC2)cc1OCc1ccccc1	MITF primary 80 | MITF confirm inactive | AlphaScreen intf2 inactive
Cc1onc(-c2ccccc2)c1C(=O)N1CCN(c2ccc([N+](=O)[O-])cc2Cl)CC1	none
O=C(NCCCN1CCCC1=O)c1ccnc(NCc2ccc3c(c2)OCO3)c1	none
CCOC(=O)c1cnn(-c2ccccc2)c1NC(=O)CSc1nc2ccc(OCC)cc2s1	none
O=C(CN1CCCCCC1)NC(c1ccccc1)c1ccccc1	MITF primary 54.2 | MITF confirm inactive | AlphaScreen intf2 inactive
Cc1ccsc1/C=N/Nc1nc(=O)[nH]nc1C	MITF primary 60 | MITF confirm 34 | AlphaScreen intf2 100
COc1cccc(OC)c1C(=O)N1CCN(Cc2ccccc2Br)CC1	MITF primary 63 | MITF confirm inactive | AlphaScreen intf2 inactive
COc1cc(CN2CCN(Cc3ccccc3C)CC2)c([N+](=O)[O-])cc1OC	MITF primary 75 | MITF confirm inactive | AlphaScreen intf2 inactive
COc1ccc(-c2ccc3c(c2)COC2(CCN(C(=O)CCC(=O)O)CC2)O3)cc1OC	none
Cc1ccc(C(C)C)cc1OCCCCn1ccnc1	MITF primary 53 | MITF confirm inactive | AlphaScreen intf2 inactive
COc1ccccc1CCC(=O)Nc1ccc2c(c1)CN(C(=O)c1ocnc1C)CC2	none
CN(CC(=O)Nc1c2c(nc3ccccc13)N(C)CC2)Cc1ccccc1	MITF primary 65.1 | MITF confirm inactive | AlphaScreen intf2 inactive
CCc1cccc(OCCCNC(C)CC)c1 (configuration not stated)	MITF primary 81.6 | MITF confirm inactive | AlphaScreen intf2 inactive
CCCNC(=O)CN(Cc1ccc(Br)cc1)S(=O)(=O)c1ccccc1	none
Cc1ccc(-c2nc3ccccc3o2)cc1N	none
Cc1cc(-c2nnc(NC(=O)Cc3c(F)cccc3Cl)o2)c(C)o1	none
CCOc1cc(-c2ccc(I)o2)cc(=O)c2c(C)oc(C)c12	MITF primary 58 | MITF confirm 37 | AlphaScreen intf2 inactive
COCCNC(=O)c1cnc2scc(C)n2c1=O	MITF primary 75.6 | MITF confirm inactive | AlphaScreen intf2 inactive
CS(=O)(=O)Nc1ccc(-c2cnc3cccc(N(C(=O)c4ccccn4)C(=O)c4ccccn4)c3c2)cc1	MITF primary 66 | MITF confirm 36 | AlphaScreen intf2 54
CCCCc1sc(/C=N/NC(N)=O)cc1[N+](=O)[O-]	none
CN(C)CCNC(=O)c1ccc(Sc2ccccc2Cl)c([N+](=O)[O-])c1	none
